# Results as given in PubChem BioAssay (Tox21).
# Records with an inconclusive call do not appear. Values without a mark were called inactive. Calls of active or inactive are those of the source. The call rests on the fitted dose curve.
# Assay: p53 small molecule agonists, cell-based qHTS assay with rat liver microsomes: qHTS cell viability counter screen (AID 1963580); further: nearly all actives have a fitted effect of over 45% in size
# Conditions: p53RE-bla HCT-116 + rat microsomes, ATP viability, 16 h; series mostly up to 66 µM; activity change, negative = cytotoxicity: at the top concentration
# Text: National Center for Advancing Translational Sciences [NCATS]
# Division of Preclinical Innovation [DPI]
# U.S. Environmental Protection Agency [EPA]
# National Institutes of Environmental Health Sciences [NIEHS]
# National Toxicology Program [NTP]
# U.S. Food and Drug Administration [FDA]
# p53, a tumor suppressor protein, is activated following cellular insult, including DNA damage and other cellular stresses. The activation of p53 regulates cell fate by inducing DNA repair, cell cycle arrest, apoptosis, or cellular senescence. The activation of p53, therefore, is a good indicator of DNA damage and other cellular stresses. The CellSensor p53RE-bla HCT-116 cell line contains a stably integrated beta-lactamase reporter gene under control of the p53 response elements. The activation of the reporter gene under culture conditions can be detected by fluorescence intensity. This cell line was used to screen the Tox21 10K compound library in the condition of presence of rat liver microsomes and to identify agonists that activate the p53 signaling pathway after in vitro metabolic activation (Ooka et al., Archive of Toxicology 96:1975-1987, 2022). The cytotoxicity of the Tox21 compound library against the p53 RE-bla HCT-116 cell line was tested in parallel by measuring the intra cellular ATP content in the same wells.
# Tox21 Assay Protocol Summary:
# The p53RE-bla cells were dispensed at 4,000cells/3ul/well in 1536-well black-clear bottom plates. After the assay plates were incubated at 37 C, 5% CO2 incubator for 5 hours, 23 nL of compounds dissolved in DMSO, positive controls or DMSO only was transferred to the assay plate. Following compound addition, 3 uL of rat liver microsomes (Molecular Toxicology, Boone, NC) at final concentration of 0.5 mg/mL and 1uL of B-Nicotinamide adenine dinucleotide 2'-phosphate (NADPH) at final concentration of 0.5 mg/mL were transferred to the assay plate. The plates were incubated at 37 C for 16 hours. 1 uL of LiveBLAzer detection mixture was added to each well and the plates were incubated at room temperature in the dark for 2 h. Fluorescence intensity at 460 and 530 nm emission and 405 nm excitation were measured by an Envision plate reader. For cell viability readout that measures cytotoxicity, 4 ul/well of CellTiter-Glo reagent was added into the assay plates using a Flying Reagent Dispenser. After 30 min incubation at room temperature, the luminescence intensity in the plates was measured using a ViewLux plate reader.
# On the % scale 0 is the no-effect control and ±100 the full control effect; potency means the concentration at half of the fitted maximal effect.
Compound,"activity change, negative = cytotoxicity",Potency
O=[N+]([O-])c1ccc2c3c(cccc13)CC2,-1.95%,
CCCCCCC[CH2][Sn]([Cl])([Cl])[CH2]CCCCCCC,-7.03%,
c1ccc2c(c1)CCNC2,-0.648%,
CCCCCCBr,-0.0001%,
CCc1ccccc1N,4.86%,
CCc1ccc(C2CCNCC2)cc1,5.01% [at 30.3 µM],
O=[N+]([O-])c1ccc(O)c([N+](=O)[O-])c1,,inactive
O=C(CCl)NCO,-5.49%,
O=c1[nH]c2ccccc2n1CCCN1CCC(n2c(=O)[nH]c3cc(Cl)ccc32)CC1,6.71% [at 30.3 µM],
NNCCO,-2.52%,
[Cl][Hg][c]1ccccc1,,8.14 µM (active)
CC(C)C(=O)Cl,-4.8%,
C=CC(=O)[O][Sn]([CH2]CCC)([CH2]CCC)[CH2]CCC,,8.14 µM (active)
CC(C)(C)NCC(O)c1cc(Cl)c(N)c(C(F)(F)F)c1 (stereo not given),14.5% [at 30.3 µM],
CCN(CC)CCOC(=O)C(O)(c1ccccc1)c1ccccc1,-4.77% [at 30.3 µM],
C[C@@H](Oc1ccc(Cl)cc1Cl)C(=O)O,-2.62%,
C=CCN1CC[C@]23c4c5ccc(O)c4O[C@H]2C(=O)CC[C@@]3(O)[C@H]1C5,0.787% [at 30.3 µM],
COc1cc(OC)nc(NC(=O)NS(=O)(=O)c2ncccc2OCC(F)(F)F)n1,0.918%,
O=c1[nH]oc2c1CCNC2,1.28% [at 30.3 µM],
CC(C)(C)c1cc(O)ccc1O,1.06%,

Compound,"activity change, negative = cytotoxicity",Potency
CCS(=O)(=O)C(C)(C)S(=O)(=O)CC,2.15% [at 30.3 µM],
O=C(NC(=O)c1c(F)cccc1F)Nc1ccc(Oc2ccc(C(F)(F)F)cc2Cl)cc1F,5.72%,
O=C(NC(=O)c1c(F)cccc1F)Nc1cc(Cl)c(OC(F)(F)C(F)F)c(Cl)c1,-5.38%,
C[C@H]1O[C@@H](O[C@H]2[C@@H](O)C[C@H](O[C@H]3[C@@H](O)C[C@H](O[C@H]4CC[C@@]5(C)[C@H](CC[C@@H]6[C@@H]5CC[C@]5(C)[C@@H](C7=CC(=O)OC7)CC[C@]65O)C4)O[C@@H]3C)O[C@@H]2C)C[C@H](O)[C@@H]1O,,0.073 µM (active)
CCCCN(CCCC)C(=S)[S-].CCCCN(CCCC)C(=S)[S-].[Ni+2],0.281% [at 30.3 µM],
C[N+]1(C)[C@@H]2CC[C@H]1CC(OC(=O)C(CO)c1ccccc1)C2 (stereo not given in full),-3.32% [at 30.3 µM],
CCCCc1ccc(O)cc1,-1.33%,
Cc1cccc2sc3nncn3c12,15.6%,
CCOC(=O)N(C)C(=O)CSP(=S)(OCC)OCC,24.8%,
COc1cc(CC(C)N)cc(OC)c1OC (stereo not given),-32%,
C[N+](C)=CCl,-0.18%,
C=CCOC(C)=O,-1.79%,
N#CN=C1SCCN1Cc1ccc(Cl)nc1,-0.918%,
CSc1ccc(C(=O)C(C)(C)N2CCOCC2)cc1,-0.648%,
CC(C)[C@@H](C(=O)O[C@@H](C#N)c1cccc(Oc2ccccc2)c1)c1ccc(Cl)cc1,,inactive
CNC(=O)O/N=C(\C)C(C)S(C)(=O)=O (stereo not given),-11.6% [at 623 µM],
CCO[C@H]1O[C@@H]2OC3(C)CC[C@H]4[C@H](C)CC[C@@H]([C@H]1C)[C@@]24OO3,3.24% [at 30.3 µM],
CN1CCC(O)(c2ccc(F)cc2)C(C(=O)c2ccc(F)cc2)C1 (stereo not given),-6.91% [at 30.3 µM],
CN1C(=S)CN=C(c2ccccc2)c2cc(Cl)ccc21,-2.1% [at 30.3 µM],
COP(=O)(OC)O/C(=C\Cl)c1cc(Cl)c(Cl)cc1Cl,8.95%,
